# Only some compounds are listed: those with a hit (about 1.2% of all), similar ones and a draw of the others.
# RAD52 anneal inh – RAD52 DNA annealing inhibitors, primary screen, biochemical, FRET, single point, set 2 | inhibition, % at 18.7 µM | AID 651710, 2012 | recombinant RAD52 DNA annealing, FRET fluorescence | 360,000 tested, 0.46% active | DNA repair protein RAD52 homolog (Homo sapiens), P43351;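 active = every replicate showing at least 50% inhibition; inconclusive = mean inhibition at least 50% but not in every replicate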
# Casp6 inh – human caspase-6 inhibitors, primary screen, biochemical, VEID-R110 fluorescence, single point, set 2; purified caspase-6, Z-VEID-R110 cleavage fluorescence; 350,000 tested, 0.53% active; P55212; inhibition, % at 12.5 µM; AID 686996, 2013;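 active = mean inhibition across replicates at least about 35%, with every replicate also reaching that limit, limit read from the data; inconclusive = only one of the two criteria met; inactive = neither criterion met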
# Target sequence (P55212 24-179 limits assumed): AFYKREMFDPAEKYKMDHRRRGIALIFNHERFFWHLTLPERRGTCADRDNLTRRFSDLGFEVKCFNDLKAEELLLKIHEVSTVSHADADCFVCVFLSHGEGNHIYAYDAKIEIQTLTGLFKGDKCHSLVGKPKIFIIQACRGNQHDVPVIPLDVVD
# Target sequence (P55212 194-293 limits assumed): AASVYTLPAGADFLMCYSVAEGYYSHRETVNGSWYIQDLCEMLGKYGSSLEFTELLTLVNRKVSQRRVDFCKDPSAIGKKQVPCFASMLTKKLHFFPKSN
# Glyco luc inh – increase of ERlucT glycosylation luciferase signal, primary screen, N-linked glycosylation inhibitor project, D54 ERlucT cells, luminescence, set 2; D54 ERlucT glycosylation luciferase reporter, 24 h; percent of 100 nM tunicamycin response; reporter increase, % at 12.5 µM; 360,000 tested, 0.23% active;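 active = mean luciferase reporter signal, scaled so untreated is 0 and the glycosylation-blocking control 100, at or above a set limit in every replicate; inconclusive = mean reaches the limit but not every replicate does; inactive = mean below the limit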;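 also: luciferase carries N-glycosylation sites so blocking glycosylation raises the light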
# RAD54 inh – inhibitors of human RAD54 branch migration, primary screen, biochemical, fluorescence, single point; DNA repair and recombination protein RAD54-like (Homo sapiens), Q92698; RAD54 Holliday junction branch migration, FAM/BHQ fluorescence; inhibition, % at 10.4 µM; 360,000 tested, 0.14% active;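 active = mean normalized replicate activity at least 40 and at least half of replicates scoring 40 or more; inconclusive = only one of the two criteria met; inactive = mean below 40 and under half of replicates reaching 40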;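 also: inhibitors cause a drop in the FAM fluorescence signal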
# AF4-AF9 inh – inhibitors of AF4 peptide binding to AF9, primary screen, biochemical, AlphaScreen, biotin-AF4 peptide, FLAG-AF9, single point | inhibition, % at 10 µM | 350,000 tested, 0.47% active;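 active = every replicate reaching a set inhibition limit, whatever the replicate mean, cut at about 25% in these data; inconclusive = mean inhibition reaches that limit but some replicates miss it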
# A number is an active result; i = inactive; ? = inconclusive; nt = not tested or not shown.
SMILES,RAD52 anneal inh,Casp6 inh,Glyco luc inh,RAD54 inh,AF4-AF9 inh
COc1cc(Cl)c(C)cc1NC(=O)CSc1sc2c(O)cc(=O)[nH]c2c1C#N,i,i,i,i,i
COc1ccccc1CNS(=O)(=O)c1cc(CN2C(=O)c3cccnc3C2=O)ccc1OC,i,i,i,i,i
COc1ccc(/C=C2\CCC/C(=C\C=N\N(C)C)C2=O)cc1,i,i,i,nt,i
Cn1ncc2c(O/N=C(\N)c3ccc(C(F)(F)F)cc3)ncnc21,i,i,41,i,i
C[C@@H]1CN([C@H](C)CO)C(=O)Cc2cc(N(C)C)ccc2O[C@@H]1CN(C)S(=O)(=O)c1cccs1,i,i,nt,i,i
O=S(=O)([N-]c1nc2ccccc2nc1-n1cc[n+](Cc2ccccc2)c1)c1ccc(Br)cc1,i,i,48,i,i
COc1ccc2c3c(n(C)c2c1)[C@H](CO)N(C(=O)Nc1ccc(F)cc1)CC31CCN(Cc2ccccc2F)CC1,55,i,nt,nt,i
Cn1ccsc1=NC(=O)c1ccc([N+](=O)[O-])o1,i,49.1,i,i,i
Cc1noc(C)c1NC(=O)Nc1ccc2c(c1)C(=O)N([C@@H](C)CO)C[C@@H](C)[C@@H](CN(C)Cc1ccc(C(=O)O)cc1)O2,i,i,nt,i,i
CN(C)C(=O)c1ccc(-c2ccccc2[C@@H]2[C@@H](CO)N(C(=O)C3CCCC3)[C@H]2C#N)cc1,58,i,nt,nt,i
CC(C)c1cn(CC[C@@H]2CC[C@H](NC(=O)c3cccc(F)c3)[C@@H](CO)O2)nn1,i,i,nt,i,i
CCOCCOc1cc(NCc2ccccc2)c2ncn(C(C)C)c2c1,i,41,i,i,nt
CO[C@H]1CN(C)C(=O)c2ccc(NC(=O)C3CC3)cc2OC[C@H](C)N(C(=O)c2ccccc2)C[C@H]1C,i,i,nt,i,i
NC(=N\N=Cc1ccco1)/C(N)=N/N=Cc1ccco1,i,61.8,i,i,i
COc1cccc(-c2cnc3c(NC=O)cc(-c4ccccc4)cn23)c1,i,i,i,i,i
COC(=O)CN1C(=O)COc2ccc(S(=O)(=O)N3CCCCC3)cc21,i,52,i,i,i
Cn1cnc(S(=O)(=O)N[C@H]2C=C[C@H](CC(=O)NCC3CCCCC3)O[C@H]2CO)c1,i,i,nt,i,i
COc1ccc(NC(=O)Nc2ccc3c(c2)C(=O)N([C@H](C)CO)C[C@@H](C)[C@@H](CN(C)Cc2ccccc2)OCCCC[C@H](C)O3)cc1,50.9,i,nt,i,i
O=C(Nc1ccc(CN2CCOCC2)cc1)c1ccc(Br)cc1,i,i,i,i,i
CCCNC(=O)C[C@@H]1C[C@H]2c3cc(NC(=O)Nc4ccc(F)cc4)ccc3O[C@H]2[C@@H](CO)O1,i,i,nt,i,i
C[C@@H]1CN([C@H](C)CO)C(=O)c2cc(NC(=O)NC3CCCCC3)ccc2O[C@@H](C)CCCCO[C@@H]1CN(C)C(=O)NC1CCCCC1,i,i,nt,i,i
N#C[C@@H]1[C@H](c2ccc(C3=CCCCC3)cc2)[C@@H](CO)N1S(=O)(=O)c1ccccc1,i,41,nt,i,i
CO[C@@H]1CN(C)C(=O)c2ccc(NC(=O)Nc3ccccc3Cl)cc2OC[C@@H](C)N(S(=O)(=O)CC(F)(F)F)C[C@H]1C,i,i,nt,i,i
CN(C)c1ccc(CNc2ccc3c(c2)ncn3C(C)(C)C)cc1,i,i,i,i,35
C[C@@H]1CN([C@H](C)CO)S(=O)(=O)c2ccc(C#Cc3ccc(F)cc3)cc2O[C@@H]1CN(C)C,i,i,nt,i,i
SMILES,RAD52 anneal inh,Casp6 inh,Glyco luc inh,RAD54 inh,AF4-AF9 inh
COc1ccc2nc(N(CCN(C)C)C(=O)/C=C/c3cccs3)sc2c1,i,i,i,nt,i
COCCNC(=O)C[C@H]1C[C@@H]2c3cc(NC(=O)C4CCC4)ccc3O[C@@H]2[C@@H](CO)O1,i,i,nt,i,i
O=C(NCC[C@H]1CC[C@H](NC(=O)C2CCCCC2)[C@H](CO)O1)Nc1ccc(Cl)cc1,i,i,nt,i,i
O=C1C(Cl)=C(NCCN2CCOCC2)C(=O)c2ccccc21,i,70,i,i,i
CCNC(=O)C[C@H]1CC[C@H](NS(=O)(=O)c2ccc(F)cc2)[C@H](CO)O1,i,i,nt,i,i
COc1ccc(NC(C)C(=O)Nc2cc(C(F)(F)F)ccc2N2CCOCC2)c(OC)c1 (centres undefined),i,i,i,i,26
Cc1ccc(-c2ccc(C3[C@H]4CNC[C@@H]3N4C(=O)Nc3ccc(F)cc3)cc2)cc1 (some centres undefined),i,i,nt,nt,i
COc1ccc(NC(=O)N(C)C[C@@H]2OCCCC[C@@H](C)Oc3ccc(NS(=O)(=O)c4cccs4)cc3C(=O)N([C@@H](C)CO)C[C@H]2C)cc1,i,i,nt,i,i
O=c1[nH]c(Nc2ccccn2)cc2ccccc12,i,90,i,i,i
C=C1c2cccc(O)c2C(O)=C2C(=O)[C@]3(O)C(O)=C(C(N)=O)C(=O)[C@@H](N(C)C)[C@@H]3[C@@H](O)[C@H]12,i,94,i,i,i
N#C[C@@H]1[C@H](c2ccc(C3=CCCCC3)cc2)[C@H](CO)N1S(=O)(=O)c1ccccc1,i,i,nt,i,i
COCC(=O)N1CC2(C1)[C@H](c1ccccc1)[C@@H](CO)N2C(=O)c1ccncc1,i,i,nt,nt,i
C[C@H](CO)N1C[C@H](C)[C@@H](CN(C)C(=O)Nc2ccc3c(c2)OCO3)Oc2ccc(NC(=O)CCN3CCOCC3)cc2CC1=O,i,i,nt,i,i
C[C@@H]1CN([C@H](C)CO)C(=O)c2cc(NC(=O)C3CCCCC3)ccc2O[C@@H]1CN(C)Cc1ccc(Cl)c(Cl)c1,i,i,nt,i,i
Fc1cccc(CN2C[C@@H]3N[C@H](C2)[C@@H]3c2ccc(-c3cccc(F)c3)cc2)c1,86,i,nt,nt,i
Nc1cccc2nc3ccccc3cc12,nt,nt,?,106,i
C[C@@H]1CN([C@H](C)CO)C(=O)c2cc(NC(=O)Nc3ccccc3)ccc2O[C@@H](C)CCCCO[C@@H]1CN(C)Cc1ccc(Cl)c(Cl)c1,i,i,nt,i,i
CN1c2ccc(C3=CCCCC3)cc2[C@@H]2[C@@H](CCN2C(=O)C2CCC2)[C@@H]1CO,i,i,nt,nt,28.4
COc1ccc(-c2ccc(C(c3c(C)[nH][nH]c3=O)c3c(C)[nH][nH]c3=O)o2)c([N+](=O)[O-])c1,i,i,34.4,nt,i
CCN(CC)CCCNc1cc(C)c(C#N)c2nc3ccccc3n12,i,i,43,i,i
CCOc1ccc(C(C(=O)NCC2CCCO2)N(C(=O)c2snc(C(N)=O)c2N)c2ccc3c(c2)OCCO3)cc1 (centres undefined),i,i,i,i,27
Cc1ccc(/C=C/C(=O)c2ccccc(=O)c2O)c(C)c1,i,39,i,i,i
CCn1cc(/C=C(\NC(=O)c2cc(OC)c(OC)c(OC)c2)C(=O)NCCN2CCOCC2)c2ccccc21,i,i,i,nt,i
N=C(N)SCc1cn(-c2ccccc2)nc1-c1ccc(Br)cc1,i,i,i,nt,33
O=C(O)COn1c(-c2ccccc2)nc2ccc([N+](=O)[O-])cc21,i,43,i,i,i
COc1ccc(C#Cc2cnc3c(c2)C(=O)N([C@H](C)CO)C[C@H](C)[C@H](CN(C)C(=O)c2ccccc2F)O3)cc1,i,i,nt,i,i
CC(=O)/C=C/c1ccccc1Oc1c(F)c(F)nc(F)c1F,i,i,60,i,i
Oc1ccccc1Oc1c(F)c(F)nc(N2CCCC2)c1F,i,i,i,i,i

# Screening results as filed in PubChem.
